In PubChem BioAssay (NCATS):
Records with an inconclusive call do not appear. Where a call stands in place of a potency, no number is given. Calls of active or inactive are those of the source. Calls follow the shape of the dose curve; as a rule, active = well fitted cell-killing curve with a large enough effect; inconclusive = small, poorly fitted or top-dose-only effect; inactive = flat fitted curve, though single readings scatter.

What was measured:
[1] = Cell Viability - LYMP2-017 (AID 972);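 also: cells exposed to compound for 24 hours at 37 °C; nearly all actives have a fitted effect of over 55% in size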; also: potency is read from the fitted curve at half-maximal effect
How it was run: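 Steps: plate 2500 lymphoblastoid cells per well; incubate 5 hr at 37 C; add compound across a concentration series and incubate 24 hr at 37 C; add CellTiter-Glo and read luminescence after 30 min at room temperature; fit Hill curves for AC50.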

[2] = Cell Viability - LYMP2-023 (AID 975);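 also: cellular ATP measured by luciferase luminescence as viability proxy; series mostly up to about 92 µM; cells exposed to compound for 24 hours at 37 °C; nearly all actives have a fitted effect of over 55% in size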
How it was run: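 Concentration-dependent drop in intracellular ATP measures acute cytotoxicity in a human lymphoblastoid line treated for 24 hours in complete culture medium. AC50 values are taken from Hill-equation fits of qHTS data.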

[3] = Cell Viability - LYMP2-025 (AID 976);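 also: series mostly up to about 92 µM; cells exposed to compound for 24 h at 37 °C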
How it was run: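 In qHTS format, LYMP2-025 lymphoblastoid cells in complete culture medium received compound for 24 hr; ATP-based CellTiter-Glo signal gave viability, with AC50 derived by Hill equation.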

[4] = Cell Viability - LYMP2-002 (AID 977);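 also: series mostly up to about 92 µM; compound exposure lasted 24 h at 37 °C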
How it was run: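 Cytotoxicity is scored as concentration-dependent loss of cellular ATP in a human lymphoblastoid line after 24 hr compound treatment at 37 C. AC50 is obtained by modelling concentration-response data with the Hill equation.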

[5] = Cell Viability - LYMP2-006 (AID 978);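 also: series mostly up to about 92 µM; cells exposed to compound for 24 hours; nearly all actives have a fitted effect of over 60% in size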
How it was run: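 Concentration-dependent loss of intracellular ATP in a human lymphoblastoid line after 24 hr treatment at 37 C was measured by CellTiter-Glo luminescence, with AC50 values obtained from standard Hill-equation modelling.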

[6] = Cell Viability - LYMP2-007 (AID 979);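 also: cells exposed to compound for 24 h before reading; nearly all actives have a fitted effect of over 60% in size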; also: potency is read from the fitted curve at half-maximal effect
How it was run: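 Acute toxicity is scored as a concentration-dependent fall in intracellular ATP in human lymphoblastoid cells treated 24 hr at 37 C, measured by luciferase luminescence; Hill-equation modelling yields AC50.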

[7] = Cell Viability - LYMP2-008 (AID 980);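 also: cells exposed to compound for 24 h at 37 °C; nearly all actives have a fitted effect of over 60% in size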
How it was run: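 Acute cytotoxicity is scored as concentration-dependent loss of cellular ATP in a human lymphoblastoid line after 24 hr treatment at 37 C. ATP is quantified by luciferase luminescence.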

[8] = Cell Viability - LYMP2-010 (AID 981);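 also: cells exposed to compound for 24 hours at 37 °C; nearly all actives have a fitted effect of over 55% in size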; also: potency is read from the fitted curve at half-maximal effect
How it was run: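 Acute toxicity is scored as a concentration-dependent loss of cellular ATP in human lymphoblastoid cells after 24 hr compound exposure in complete medium. Tetraoctylammonium bromide is the positive control.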

[9] = Cell Viability - LYMP2-012 (AID 982);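 also: cellular ATP by luciferase luminescence where a drop means cytotoxicity; cells exposed to compound for one day before reading; nearly all actives have a fitted effect of over 55% in size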
[10] = Cell Viability - LYMP2-014 (AID 983);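 also: series mostly up to about 92 µM; cells exposed to compound for 24 h at 37 °C; nearly all actives have a fitted effect of over 50% in size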
How it was run: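 Decrease in intracellular ATP after 24 hr treatment at 37 C, measured by luciferase luminescence, indicated cytotoxicity. Concentration-response data were fitted with the standard Hill equation to give AC50.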

[11] = Cell Viability - LYMP2-016 (AID 984)
How it was run: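 Acute toxicity in a Coriell human lymphoblastoid line is scored as loss of intracellular ATP over 24 h of treatment in complete medium. CellTiter-Glo signal is fitted across concentrations with the Hill equation to give AC50.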

[12] = Cell Viability - LYMP2-018 (AID 985);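 also: compound exposure lasted 24 hr at 37 °C; nearly all actives have a fitted effect of over 50% in size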; also: potency is read from the fitted curve at half-maximal effect
How it was run: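 Acute cytotoxicity is scored as a concentration-dependent drop in intracellular ATP after 24 hr exposure of the lymphoblastoid line in complete culture medium, measured by luciferase luminescence. Potency is expressed as AC50 from Hill modelling.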

[13] = Cell Viability - LYMP2-020 (AID 986)
How it was run: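 Acute cytotoxicity in a human lymphoblastoid line is scored as a concentration-dependent fall in cellular ATP after 24 hr at 37 C in complete medium. The positive control is tetraoctylammonium bromide, and potency is given as Hill-fit AC50.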

[14] = Cell Viability - LYMP2-022 (AID 987); also: nearly all actives have a fitted effect of over 55% in size; also: potency is read from the fitted curve at half-maximal effect
How it was run: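 Acute toxicity in a human lymphoblastoid line is scored as decreased intracellular ATP after 24 hr compound treatment at 37 C. ATP is measured by CellTiter-Glo luminescence; curves are fitted with the Hill equation to give AC50.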

[15] = Cell Viability - LYMP2-024 (AID 988); also: nearly all actives have a fitted effect of over 60% in size; also: potency is read from the fitted curve at half-maximal effect
How it was run: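 Acute toxicity is measured as concentration-dependent loss of intracellular ATP in a human lymphoblastoid line treated 24 hours at 37 C. Luciferase luminescence quantifies ATP; AC50 values come from standard Hill-equation modelling.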

[16] = Cell Viability - LYMP2-026 (AID 989);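 also: cells exposed to compound for 24 h at 37 °C; nearly all actives have a fitted effect of over 50% in size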
How it was run: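 Concentration-dependent loss of intracellular ATP in human lymphoblastoid cells after 24 hr at 37 C, quantified by luciferase luminescence. AC50 derived from standard Hill equation.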

[17] = Cell Viability - LYMP1-002 - Assay at 24 hr (AID 993); also: potency is read from the fitted curve at half-maximal effect
How it was run: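 qHTS, LYMP1-002 lymphoblastoid, 24 h cpd, 37 C, CellTiter-Glo ATP luminescence; AC50 via Hill eq.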

[18] = Cell Viability - LYMP1-002 - Assay at 40 hr (AID 994); also: nearly all actives have a fitted effect of over 60% in size; also: potency is read from the fitted curve at half-maximal effect
How it was run: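 Viability in the human lymphoblastoid line was measured as intracellular ATP via CellTiter-Glo after 40 hr compound exposure. Tetraoctylammonium bromide served as positive control.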

| SMILES | Potency [1] | Potency [2] | outcome [3] | outcome [4] | Potency [5] | Potency [6] | Potency [7] | Potency [8] | Potency [9] | Potency [10] | Potency [11] | Potency [12] | Potency [13] | Potency [14] | Potency [15] | outcome [16] | Potency [17] | Potency [18] |
| --- | --- | --- | --- | --- | --- | --- | --- | --- | --- | --- | --- | --- | --- | --- | --- | --- | --- | --- |
| CCCCO | inactive | inactive | inactive | inactive | inactive | inactive | inactive | inactive | inactive | inactive | inactive | inactive | inactive | inactive | inactive | inactive | inactive | inactive |
| C[C@H](CCC(=O)O)[C@H]1CC[C@H]2[C@@H]3CC[C@@H]4C[C@H](O)CC[C@]4(C)[C@H]3C[C@H](O)[C@]12C | inactive | inactive | inactive | inactive | inactive | inactive | inactive | inactive |  |  | inactive | inactive | inactive | inactive | inactive | inactive | inactive | inactive |
| Nc1ccc(N=Nc2ccccc2)c(N)n1 | inactive | inactive | inactive | inactive | inactive | inactive | inactive | inactive | inactive | inactive | inactive | inactive | inactive | inactive | inactive | inactive | inactive | inactive |
| OC[C@H]1O[C@@H]2O[C@H]3[C@H](O)[C@@H](O)[C@@H](O[C@H]4[C@H](O)[C@@H](O)[C@@H](O[C@H]5[C@H](O)[C@@H](O)[C@@H](O[C@H]6[C@H](O)[C@@H](O)[C@@H](O[C@H]7[C@H](O)[C@@H](O)[C@@H](O[C@H]1[C@H](O)[C@H]2O)O[C@@H]7CO)O[C@@H]6CO)O[C@@H]5CO)O[C@@H]4CO)O[C@@H]3CO | inactive | inactive | inactive | inactive | inactive | inactive | inactive | inactive | inactive | inactive | inactive | inactive | inactive | inactive | inactive | inactive | inactive | inactive |
| OCl | inactive | inactive | inactive | inactive | inactive | inactive | inactive | inactive | inactive | inactive | inactive | inactive | inactive | inactive | inactive | inactive | inactive | inactive |
| C[C@H]1O[C@@H](O[C@H]2[C@@H](O)C[C@H](O[C@H]3[C@@H](O)C[C@H](O[C@H]4CC[C@@]5(C)[C@H](CC[C@@H]6[C@@H]5C[C@@H](O)[C@]5(C)[C@@H](C7=CC(=O)OC7)CC[C@]65O)C4)O[C@@H]3C)O[C@@H]2C)C[C@H](O)[C@@H]1O | 251 nM (active) |  |  |  |  |  |  | 251 nM (active) |  |  |  | 158 nM (active) |  | 251 nM (active) | 158 nM (active) |  | 158 nM (active) | 158 nM (active) |
| Cc1ncc[nH]1 | inactive | inactive | inactive | inactive | inactive | inactive | inactive | inactive | inactive | inactive | inactive | inactive | inactive | inactive | inactive | inactive | inactive | inactive |
| CO | inactive | inactive | inactive | inactive | inactive | inactive | inactive | inactive | inactive | inactive | inactive | inactive | inactive | inactive | inactive | inactive | inactive | inactive |
| CC/C=C\C/C=C\C/C=C\CCCCCCCC(=O)O | 50100 nM (active) |  |  | inactive |  | 39800 nM (active) |  | 39800 nM (active) |  |  |  |  |  | 50100 nM (active) | 39800 nM (active) |  | inactive | inactive |
| Cc1ccc(S(=O)(=O)O)cc1C | inactive | inactive | inactive | inactive | inactive | inactive | inactive | inactive | inactive | inactive | inactive | inactive | inactive | inactive | inactive | inactive | inactive | inactive |
| OB(O)O | inactive | inactive | inactive | inactive | inactive | inactive | inactive | inactive | inactive | inactive | inactive | inactive | inactive | inactive | inactive | inactive | inactive | inactive |
| CC[C@H]1OC(=O)[C@H](C)[C@@H](O[C@H]2C[C@@](C)(OC)[C@@H](O)[C@H](C)O2)[C@H](C)[C@@H](O[C@@H]2O[C@H](C)C[C@H](N(C)C)[C@H]2O)[C@](C)(O)C[C@@H](C)CN(C)[C@H](C)[C@@H](O)[C@]1(C)O | inactive | inactive | inactive | inactive | inactive | inactive | inactive | inactive | inactive | inactive | inactive | inactive | inactive | inactive | inactive | inactive | inactive | inactive |
| [O-][N+](=Nc1ccccc1)c1ccccc1 | inactive | inactive | inactive | inactive | inactive | inactive | inactive | inactive | inactive | inactive | inactive | inactive | inactive | inactive | inactive | inactive | inactive | inactive |
| O.O.O.O.O.O.O.O=S(=O)([O-])[O-].[Co+2] | inactive | inactive | inactive |  | inactive |  | inactive |  |  |  | inactive | inactive |  |  |  |  | inactive | inactive |
| OCc1ccccc1 | inactive | inactive | inactive | inactive | inactive | inactive | inactive | inactive | inactive | inactive | inactive | inactive | inactive | inactive | inactive | inactive | inactive | inactive |
